# DAX1 inh-1: DAX1 (NR0B1) inhibitors, primary screen, cell-based, HEK293, Gal4-DAX1, luciferase luminescence; AID 504766, 2011; HEK293 Gal4-DAX1 luciferase reporter; inhibition, % at 6.75 µM; Nuclear receptor subfamily 0 group B member 1 (Homo sapiens), P51843; actives 0.99% (n = 340,000);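 active = inhibition above the mean over all tested compounds plus 3 SD, cut at about 4.2% in these data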;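 also: 0% = DAX1-transfected cells with DMSO and 100% = empty-vector control cells with DMSO; inhibition shows as a rise in luminescence from relieved DAX1 repression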
# Target sequence (P51843 207-470 limits assumed): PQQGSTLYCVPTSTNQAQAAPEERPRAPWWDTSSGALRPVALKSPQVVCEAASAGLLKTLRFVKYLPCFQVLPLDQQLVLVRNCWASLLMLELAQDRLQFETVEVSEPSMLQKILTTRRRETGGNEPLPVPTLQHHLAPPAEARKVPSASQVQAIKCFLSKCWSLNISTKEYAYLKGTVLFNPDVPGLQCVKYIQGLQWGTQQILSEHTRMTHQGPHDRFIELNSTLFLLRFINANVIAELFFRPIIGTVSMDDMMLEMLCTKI
# GAA850 FXN act: FXN promoter activators, primary screen, cell-based, luciferase luminescence, HEK293 lucGAA850. actives 0.56% (n = 360,000). HEK293 lucGAA850 FXN promoter luciferase reporter, 24 h; percent of 10 µM SAHA response. activation, % at 6 µM. AID 540364, 2011;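 active = activation above the average of all compounds screened plus 3 SD, cutoff fixed separately per campaign, cut at about 7.5% in these data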;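 also: 0% = DMSO wells and 100% = 10 µM SAHA wells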
# hcDAF-12 act: H. contortus DAF-12 nuclear receptor activators, primary screen, cell-based, luminescence, HEK293, lit1-tk-luc reporter. HEK293 hcDAF-12 lit1-tk-luc reporter; 0% DMSO, 100% Δ7-dafachronic acid. activation, % at 6.8 µM. actives 1.4% (n = 370,000). AID 652067, 2013;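 active = activation above the mean of all tested compounds plus 3 SD, cut at about 5.5% in these data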;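 also: 100% = response to 3 µM Δ7-dafachronic acid high control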
# DAX1 inh-2: DAX1 (NR0B1) inhibitors on StAR promoter, primary screen, cell-based, luminescence, SF-1 (NR5A1), full-length DAX-1. HEK293T StAR-luciferase reporter, SF-1/DAX-1 repression relief. inhibition, % at 6.8 µM. actives 1.1% (n = 370,000);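 active = inhibition above the mean over all tested compounds plus 3 SD, cut at about 3.6% in these data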;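 also: 0% = DAX-1 cells with DMSO and 100% = cells lacking DAX-1 with DMSO; higher inhibition means more luminescence from relief of DAX-1 repression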
# hgDAF-12 ag: H. glycines DAF-12 receptor agonists, primary screen, cell-based, luminescence, HEK293, GAL4 fusion, UAS-luciferase; Nuclear hormone receptor DAF-12 (Heterodera glycines), GAL4 fusion; HEK293 GAL4-hgDAF12 UAS-luciferase reporter, agonist luminescence; normalized to butyrate control; activation, % at 6.8 µM; actives 1.8% (n = 370,000);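 active = activation above a cutoff set at the mean of all screened compounds plus 3 SD, cut at about 10% in these data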;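 also: 0% = DMSO wells and 100% = sodium butyrate wells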
# ssDAF-12 act: S. stercoralis DAF-12 nuclear receptor activators, primary screen, cell-based, luminescence, HEK293, GRIP1 co-expression, lit1-tk-luc; HEK293 ssDAF-12/GRIP1 lit1-tk-luc reporter; % of 3 µM dafachronic acid response; activation, % at 6.8 µM; actives 1% (n = 370,000); AID 652126, 2013;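 active = activation above the mean over all tested compounds plus 3 SD, cut at about 0.9% in these data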;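 also: 0% = DMSO-only wells and 100% = 3 µM delta7-dafachronic acid wells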
# DAX1 inh confirm: DAX1 (NR0B1) inhibitors relieving SF-1 repression, confirmation, cell-based, luminescence, HEK293T, full-length DAX-1, SF-1 activated StAR promoter; inhibition, % at 6.8 µM; shares compounds with DAX1 inh-2; HEK293T StAR-promoter luciferase reporter, SF-1/DAX-1 repression; actives 87% (n = 2,400);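 active = inhibition above the average of every tested compound plus 3 SD, cut at about 3.8% in these data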;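 also: 0% = DAX-1 cells with DMSO and 100% = no DAX-1 control cells with DMSO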
# SF1 AF2mut Luc: StAR reporter signal changes without DAX1, counter-screen for DAX1 inhibitor project, cell-based, luminescence, AF-2 mutant SF-1, transactivation; shares compounds with DAX1 inh-2; HEK293 StAR-luciferase, SF-1 AF2 mutant; inhibition, % at 6.8 µM; actives 78% (n = 2,400);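 active = inhibition above the mean of all tested compounds plus 3 SD, cut at about 3% in these data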;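 also: 0% = DAX-1 transfected cells with DMSO and 100% = cells without DAX-1 with DMSO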
# * hit, by the source's call; x = not tested or not shown. Sampled rows, rich in hits. Any-hit rate of the full collection: about 4.5%.
SMILES,DAX1 inh-1,GAA850 FXN act,hcDAF-12 act,DAX1 inh-2,hgDAF-12 ag,ssDAF-12 act,DAX1 inh confirm,SF1 AF2mut Luc
CCCCCCc1nnc(NC(=O)c2ccco2)s1,2,3,1,0,4,-1,x,x
COc1cc(C(=O)N/N=C(\C)c2ccccn2)cc(OC)c1OC,-2,-1,1,8.3*,-5,0,-1,0
COc1ccc(-c2cc(C(F)(F)F)nc(S(C)(=O)=O)n2)cc1,-2,5,-1,-2,-4,-1,x,x
CCOC(=O)c1sc(=S)n(Cc2ccccc2)c1C,-2,0,1,0,-2,-1,x,x
COC(=O)[C@]12C[C@H](CC(=O)NCc3cccc(C(F)(F)F)c3)C(=O)N(CCC3=CCCCC3)C1=C[C@H](C(C)C)O[C@@H]2C1CC1,x,x,-2,-1,1,-1,x,x
Cc1ccc(NC(=O)c2ccc(-c3cc(Cl)ccc3Cl)o2)c(C)c1,x,3,0,5.9*,0,0,3,1
Cc1cc(C)cc(NC(=O)C(=O)NCCCN2CCCC2=O)c1,2,4,5.8*,7.1*,6,0,5.1*,5.3*
CCc1ccc(C2=NN(C(=O)OC)C(O)(C(F)(F)F)C2)cc1 (stereo unspecified),-2,0,6.0*,6.6*,9,1.0*,12*,5.4*
Cc1ccccc1C(=O)NC1CCN(Cc2nnnn2CCc2ccccc2)CC1,-1,-3,0,0,2,-1,x,x
COc1cccc(C(=O)NCCN2C(=O)C3C4C=CC(C4)C3C2=O)c1 (stereo unspecified),x,x,0,1,3,-1,x,x
CCCCNC(=O)C[C@@H]1C[C@@]2(C(=O)OCC)CCCC=C2N(CCc2ccc(OC)c(OC)c2)C1=O,x,x,-1,5.2*,-2,-2,1,-1
Cc1nc2nc(-c3ccc(Cl)cc3)cn2nc1C,0,-2,5,6.2*,10,0,9.4*,2.9*
CC(C)C(=O)Nc1cccc(COc2ccccc2CN(Cc2ccccc2)C(=O)OC(C)(C)C)c1,-2,-5,0,-2,0,-1,x,x
COc1ccc(N2CCN(C(=O)c3cc4c(s3)CCCCC4)CC2)cc1,1,2,0,4.5*,2,-1,3,2
CCOc1cc(C(=O)NN=C2CCCC2)cc(OCC)c1OCC,0,-2,0,6.9*,-4,0,1,-2
CCOC(=O)C1=C(COC(=O)c2cccc(Br)c2)NC(=O)NC1C (stereo unspecified),-1,0,0,2,-2,-1,x,x
O=C(CCN1CCCCC1)c1ccccc1,-1,0,4,1,2,-2,x,x
CCOC(=O)c1cn2nc(N3CCCCC3)ccc2n1,-4,-2,2,2,7,-1,x,x
CC1CCN(c2nc3ccc(C(=O)NCCCN4CCCCC4)cc3s2)CC1,0,5,3,5.9*,11*,0,12*,7.2*
COC(=O)[C@]12C[C@H](CC(=O)N3CCSCC3)C(=O)N(Cc3ccco3)C1=C[C@H](C1CCCC1)O[C@@H]2C,x,x,0,0,2,-1,x,x
O=C(Nc1nnc(SCc2ccccc2F)s1)C1=COCCO1,0,4,3,5.8*,4,0,6.4*,2
C=CCN1[C@H](C#N)[C@@H](c2ccc(C#Cc3ccccc3OC)cc2)[C@H]1CO,x,x,-5,-1,-3,-2,x,x
COCCCNC(=O)C[C@H]1C[C@@]2(C(=O)OC)C(=C[C@H](C(C)C)O[C@@H]2C2CC2)N(Cc2ccc3c(c2)OCO3)C1=O,x,x,-1,-1,-2,-1,x,x
CN(C)S(=O)(=O)c1cccc(C(=O)N/N=C\c2ccccc2[N+](=O)[O-])c1,x,x,3,6.9*,11*,1,12*,9.7*
CCc1nnc(NS(=O)(=O)c2ccc(NC(=O)c3cccc(Br)c3)cc2)s1,0,1,2,4.5*,0,0,1,0
SMILES,DAX1 inh-1,GAA850 FXN act,hcDAF-12 act,DAX1 inh-2,hgDAF-12 ag,ssDAF-12 act,DAX1 inh confirm,SF1 AF2mut Luc
COc1ccc2nc(SCC(=O)/C(C#N)=C(\C)N)[nH]c2c1,1,2,5.8*,4.8*,9,0,14*,8.8*
O=C(NC(=O)c1ccccc1)Nc1ccc(Cl)cn1,1,2,4,7.9*,9,0,14*,7.3*
CN(C)CCCNc1cc(-c2ccccc2)nc2cc(-c3cccc(F)c3)nn12,1,0,0,0,2,0,x,x
Cc1ccc(NC2=Nc3ccccc3N3C2=Nc2c(c(C)nn2-c2ccccc2)C3c2ccc(O)c(O)c2)cc1 (stereo unspecified),0,-2,3,0,1,-2,x,x
CCOC(=O)[C@]12CCCC=C1N(Cc1ccc(OC)cc1)C(=O)[C@@H]2CC(=O)NCc1ccc(OC)c(OC)c1,x,x,-2,-1,-1,-2,x,x
O=C(NCCc1ccccc1F)c1cc2ccccn2n1,x,x,4,5.0*,13*,1,16*,5.2*
COc1cc(/C=N/n2c(-c3cc(-c4ccccc4)n[nH]3)n[nH]c2=S)ccc1OCc1ccccc1,x,x,0,1,7,0,x,x
Cc1cccc(Nc2nnc(SCC(=O)NCC3CCCO3)s2)c1 (stereo unspecified),0,-1,-1,-1,0,-1,x,x
CCOc1cc(N2CCOCC2)c(OCC)cc1NC(=O)Cn1nc(C)c([N+](=O)[O-])c1C,-1,0,-2,4.7*,2,-1,2,1
Cc1nc2ccc(NC(=O)c3cccs3)cc2s1,0,6,3,7.4*,8,0,9.3*,4.7*
c1ccc(-c2c[nH]c3cccc(C4CCCCC4)c23)cc1,x,x,1,1,2,0,x,x
O=C(Nc1cccc([N+](=O)[O-])c1)NC1CCCCCCC1,1,6,4,5.5*,5,-1,4.6*,4.3*

# Source: PubChem BioAssay
